Among the data in PubChem BioAssay (NCI) are growth inhibition values, retold here.

SMILES strings stand for the structures. About 79,000 compounds went through this panel and 15% of them were active in at least one assay; those are over-represented in the sample as a whole. A number with no mark means an inactive call. Activity calls are given as the source filed them. No stated cut-off is given here; in the data, active means growth inhibition above about 70%; inactive means the rest.

Assay [1] in a line: NCI Yeast Anticancer Drug Screen. Data for the rad50 strain (AID 155).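 Further: 0% = growth of vehicle-only cultures of the same strain.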 The note with it: S. cerevisiae rad50 strain growth inhibition, stronger effect = higher value. A digest of the protocol:
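Vehicle-treated cultures provide the reference for the growth inhibition reported for compound-exposed, repair-deficient yeast.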

Assay [2] can be described thus: NCI Yeast Anticancer Drug Screen. Data for the mec2-1 strain (AID 157). The note with it: S. cerevisiae mec2-1 strain, stronger effect = higher value. A digest of the protocol: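 Readout is yeast growth inhibition, normalised to vehicle-treated controls, in the mec2-1 strain exposed to compound.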
Assay [3] is described as follows: NCI Yeast Anticancer Drug Screen. Data for the sgs1 mgt1 strain (AID 161).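 Further: 0% = growth of cultures given vehicle only.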 The note with it: S. cerevisiae sgs1 mgt1 strain, stronger effect = higher value. The gist of the method:
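Yeast cells carrying a defined DNA-repair defect were exposed to test compounds. Growth inhibition was measured relative to vehicle-treated controls.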

A short description of assay [4]: NCI Yeast Anticancer Drug Screen. Data for the cln2 rad14 strain (AID 165).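 Further: 0% = growth equal to vehicle treated cultures.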 The note with it: S. cerevisiae cln2 rad14 strain, stronger effect = higher value. The gist of the method: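 Relative to vehicle controls, growth inhibition of compound-treated cln2 rad14 yeast was recorded.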
Assay [5] can be described thus: NCI Yeast Anticancer Drug Screen. Data for the bub3 strain (AID 167). The note with it: S. cerevisiae bub3 mutant strain, stronger effect = higher value. The gist of the method: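 Mutant yeast screening strain plus compound; vehicle-treated cultures serve as the 0% inhibition reference.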
A short description of assay [6]: NCI Yeast Anticancer Drug Screen. Data for the mlh1 rad18 strain (AID 175). The note with it: S. cerevisiae mlh1 rad18 strain growth inhibition, stronger effect = higher value. A digest of the protocol:
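Test agents were incubated with a yeast strain of defined genotype (DNA damage repair defect). Inhibition of growth was derived by comparison with vehicle-exposed cultures.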

The mark [7] stands for this setting: at 5.0 µM (retest, dose inferred, filed as 0.5).
[8] abbreviates: at 50.0 µM (retest, dose inferred, filed as 5.0).

Take `COc1ccc(Cc2nc3ccccc3s2)cc1OC`: the growth inhibition is 42% in assay [1] (setting [7]); 98% (active) in assay [1] (setting [8]); 90.3% (active) in assay [1] (at 50.0 µM); 39% in assay [2] (setting [7]); 99% (active) in assay [2] (setting [8]); 92.8% (active) in assay [2] (at 50.0 µM). For the same compound, the growth inhibition was 61% in assay [3] (setting [7]); 99% (active) in assay [3] (setting [8]); 93.7% (active) in assay [3] (at 50.0 µM); 42% in assay [4] (setting [7]); 97% (active) in assay [4] (setting [8]); 91.9% (active) in assay [4] (at 50.0 µM). For the same compound, the growth inhibition in assay [5] (setting [7]) was 51%; in assay [5] (setting [8]), 99% (active); in assay [5] (at 50.0 µM), 92.6% (active); in assay [6] (setting [7]) it was 73% (active); in assay [6] (setting [8]), 99% (active); in assay [6] (at 50.0 µM), 91.8% (active).

For the compound `CC(C)(C)c1ccc2c(c1)C(O)(c1ccccc1)C1OC1(C(C)(C)C)C2=O` (configuration not stated), the growth inhibition in assay [1] (setting [7]) is 10%; in assay [1] (setting [8]), 85% (active); in assay [1] (at 50.0 µM), 96.2% (active); in assay [2] (setting [7]), 9%; in assay [2] (setting [8]) it was 82% (active); in assay [2] (at 50.0 µM), 94.5% (active). Also, the growth inhibition in assay [3] (setting [7]) was 16%; in assay [3] (setting [8]), 82% (active); in assay [3] (at 50.0 µM), 79.3% (active); in assay [4] (setting [7]), 4%; in assay [4] (setting [8]), 87% (active); in assay [4] (at 50.0 µM) it was 91.7% (active). For the same compound, the growth inhibition in assay [5] (setting [7]) is -3%; in assay [5] (setting [8]), 88% (active); in assay [5] (at 50.0 µM) it was 94.7% (active); in assay [6] (setting [7]) it was 31%; in assay [6] (setting [8]), 91% (active); in assay [6] (at 50.0 µM), 93.2% (active).

Turning to `O=C(Oc1cc(Cl)c(Cl)cc1Cl)c1ccco1`, the growth inhibition was 0% in assay [1] (setting [7]); -1% in assay [1] (setting [8]); -1.8% in assay [1] (at 50.0 µM); 4% in assay [2] (setting [7]); 5% in assay [2] (setting [8]); -5.4% in assay [2] (at 50.0 µM). The growth inhibition in assay [3] (setting [7]) was 0%; in assay [3] (setting [8]), -3%; in assay [3] (at 50.0 µM) it was 23.9%; in assay [4] (setting [7]), 3%; in assay [4] (setting [8]) it was -5%; in assay [4] (at 50.0 µM), -10.2%. For the same compound, the growth inhibition in assay [5] (setting [7]) is 30%; in assay [5] (setting [8]), 18%; in assay [5] (at 50.0 µM), 84.8% (active); in assay [6] (setting [7]), 1%; in assay [6] (setting [8]), -4%; in assay [6] (at 50.0 µM), -0.9%.

For `COc1ccc(/C=N/n2c(C)nc3c(sc(=S)n3-c3ccccc3)c2=O)cc1`, the growth inhibition was 3% in assay [1] (setting [7]); -12% in assay [1] (setting [8]); 13.6% in assay [1] (at 50.0 µM); -3% in assay [2] (setting [7]); -6% in assay [2] (setting [8]); 46.8% in assay [2] (at 50.0 µM). The growth inhibition in assay [3] (setting [7]) is 3%; in assay [3] (setting [8]) it was 23%; in assay [3] (at 50.0 µM) it was 11.4%; in assay [4] (setting [7]) it was -15%; in assay [4] (setting [8]), 4%; in assay [4] (at 50.0 µM) it was 8.15%. In addition, the growth inhibition was 12% in assay [5] (setting [7]); 29% in assay [5] (setting [8]); 47.4% in assay [5] (at 50.0 µM); 22% in assay [6] (setting [7]); -12% in assay [6] (setting [8]); 10.8% in assay [6] (at 50.0 µM).

On to `O=c1[nH]cnc2nc(I)[nH]c12`, for which the growth inhibition is 1% in assay [1] (setting [7]); 3% in assay [1] (setting [8]); 14.8% in assay [1] (at 50.0 µM); -9% in assay [2] (setting [7]); -3% in assay [2] (setting [8]); 0.05% in assay [2] (at 50.0 µM). Further, the growth inhibition in assay [3] (setting [7]) is -5%; in assay [3] (setting [8]) it was 5%; in assay [3] (at 50.0 µM) it was -0.3%; in assay [4] (setting [7]) it was 1%; in assay [4] (setting [8]), -7%; in assay [4] (at 50.0 µM), 38.5%. In addition, the growth inhibition in assay [5] (setting [7]) was -1%; in assay [5] (setting [8]), -8%; in assay [5] (at 50.0 µM), 30.1%; in assay [6] (setting [7]) it was 7%; in assay [6] (setting [8]) it was -5%; in assay [6] (at 50.0 µM), 6%.

Regarding `O=C(C=P(c1ccccc1)(c1ccccc1)c1ccccc1)c1ccccc1-c1ccccc1C(=O)C=P(c1ccccc1)(c1ccccc1)c1ccccc1`, the growth inhibition is 98% (active) in assay [1] (setting [7]); 92% (active) in assay [1] (setting [8]); 87.9% (active) in assay [1] (at 50.0 µM); 99% (active) in assay [2] (setting [7]); 92% (active) in assay [2] (setting [8]); 90.8% (active) in assay [2] (at 50.0 µM). The growth inhibition was 99% (active) in assay [3] (setting [7]); 87% (active) in assay [3] (setting [8]); 90.5% (active) in assay [3] (at 50.0 µM); 97% (active) in assay [4] (setting [7]); 93% (active) in assay [4] (setting [8]); 88.5% (active) in assay [4] (at 50.0 µM). Further, the growth inhibition was 99% (active) in assay [5] (setting [7]); 93% (active) in assay [5] (setting [8]); 88.2% (active) in assay [5] (at 50.0 µM); 95% (active) in assay [6] (setting [7]); 88% (active) in assay [6] (setting [8]); 90.4% (active) in assay [6] (at 50.0 µM).

With `Cc1cccc(C)c1NC(=O)/C(Cl)=C(/Cl)C(=O)O`, the growth inhibition was 66% in assay [1] (setting [7]); 98% (active) in assay [1] (setting [8]); 91.2% (active) in assay [1] (at 50.0 µM); 67% in assay [2] (setting [7]); 99% (active) in assay [2] (setting [8]); 86.2% (active) in assay [2] (at 50.0 µM). Moreover, the growth inhibition in assay [3] (setting [7]) is 82% (active); in assay [3] (setting [8]), 98% (active); in assay [3] (at 50.0 µM), 88% (active); in assay [4] (setting [7]), 47%; in assay [4] (setting [8]), 81% (active); in assay [4] (at 50.0 µM) it was 82.8% (active). In addition, the growth inhibition in assay [5] (setting [7]) is 85% (active); in assay [5] (setting [8]) it was 99% (active); in assay [5] (at 50.0 µM), 90% (active); in assay [6] (setting [7]) it was 63%; in assay [6] (setting [8]), 99% (active); in assay [6] (at 50.0 µM) it was 93.8% (active).

As to `C=CCOC(=O)CC(O)C(=O)OCC=C` (configuration not stated), the growth inhibition in assay [1] (setting [7]) is -5%; in assay [1] (setting [8]), 7%; in assay [1] (at 50.0 µM), 0.95%; in assay [2] (setting [7]), 4%; in assay [2] (setting [8]), -2%; in assay [2] (at 50.0 µM), -12.7%. The growth inhibition in assay [3] (setting [7]) was -1%; in assay [3] (setting [8]) it was 3%; in assay [3] (at 50.0 µM), -29.6%; in assay [4] (setting [7]), 1%; in assay [4] (setting [8]), -9%; in assay [4] (at 50.0 µM) it was 13.8%. The growth inhibition in assay [5] (setting [7]) was 0%; in assay [5] (setting [8]), -8%; in assay [5] (at 50.0 µM), 7.85%; in assay [6] (setting [7]), -5%; in assay [6] (setting [8]) it was 13%; in assay [6] (at 50.0 µM), -2.45%.

Regarding `CN(C)Cc1ccc2c(c1)c1c(n2Cc2ccccc2)CCCC1`, the growth inhibition in assay [1] (setting [7]) is -2%; in assay [1] (setting [8]), 94% (active); in assay [1] (at 50.0 µM) it was 84.3% (active); in assay [2] (setting [7]), -7%; in assay [2] (setting [8]), 84% (active); in assay [2] (at 50.0 µM), 70.2% (active). For the same compound, the growth inhibition in assay [3] (setting [7]) is -4%; in assay [3] (setting [8]), 20%; in assay [3] (at 50.0 µM), 90.4% (active); in assay [4] (setting [7]), -5%; in assay [4] (setting [8]) it was 96% (active); in assay [4] (at 50.0 µM), 86.7% (active). The growth inhibition in assay [5] (setting [7]) is -8%; in assay [5] (setting [8]), 96% (active); in assay [5] (at 50.0 µM), 97.9% (active); in assay [6] (setting [7]), 3%; in assay [6] (setting [8]), 97% (active); in assay [6] (at 50.0 µM), 97.7% (active).
